Source: PubChem BioAssay (Tox21)
Inconclusive results are not listed. Activity calls are given as the source filed them. Unless noted, the call rests on the fitted dose curve; in most records, active means well fitted curve in the direction sought with a large enough effect in the repeat runs; inconclusive means weak or mixed curves; inactive means no such curve, though single readings can be large; an effect the other way counts as inactive or inconclusive.

How the values were obtained:
[1] = qHTS assay to identify small molecule agonists of the hypoxia (HIF-1) signaling pathway - cell viability counter screen (AID 1224844; calls by dose curve; further: nearly all actives have a fitted effect of over 50% in size); details: HRE-bla ME-180 viability, CellTiter-Glo luminescence, 17 h; series mostly up to 76.8 µM
In short: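 Viability counter screen: HRE-bla ME-180 cells plated 5 hrs before compound addition, treated 17 hrs at 37C and 5% CO2, then CellTiter-Glo added after the FRET reporter read; luminescence after 30 min.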

[2] = qHTS assay to identify small molecule agonists of H2AX (AID 1224845; active means well fitted activation curve with a large enough effect in the signal ratio in the repeat runs, not every such curve was filed as active; the % refers to the signal ratio); details: CHO-K1 phospho-H2AX Ser139 HTRF, 3 h; series mostly up to 154 µM
In short: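 Wild-type CHO-K1 cells plated overnight, then exposed 3 hr at 37C to compounds at 15 concentrations (0.76% DMSO). Lysed, then HTRF anti-pH2AX(S139)-cryptate/anti-H2AX-d2 detection after 24 hr at room temperature; emissions 665 and 620 nm.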

[3] = qHTS assay to identify small molecule agonists of the hypoxia (HIF-1) signaling pathway (AID 1224846; active means well fitted activation curve with a large enough effect in the signal ratio in the repeat runs, not every such curve was filed as active; the % refers to the signal ratio); details: HRE-bla ME-180 cells, beta-lactamase ratio, 17 h; series mostly up to 76.8 µM
In short: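 Agonist mode reporter screen. ME-180 cells stably expressing bla under HRE control received test compounds in DMSO for 17 hrs (37C, 5% CO2), and beta-lactamase activity was then detected with the CCF4-AM FRET substrate.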

[4] = qHTS assay to identify small molecule agonists of H2AX - cell viability counter screen (AID 1224847; calls by dose curve; further: nearly all actives have a fitted effect of over 30% in size; further: potency means the concentration at half of the fitted maximal effect; on activity change, negative = cytotoxicity: top concentration of the series differs between compounds); details: CHO-K1 viability, CellTiter-Glo luminescence, 3 h; series mostly up to 154 µM
In short: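 Wild-type CHO-K1 cells (10% FBS medium) were plated overnight at 37C, exposed to compounds at 15 concentrations for 3 hr at 37C (0.76% DMSO final), and viability was read as CellTiter-Glo luminescence after 30 min at room temperature.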

[5] = qHTS assay to identify small molecule antagonists of the estrogen related receptor (ERR) signaling pathway from Tox21 library (AID 1224848); details: ERR reporter cell line, luciferase antagonist mode, 18 h; series mostly up to 92.4 µM; further: nearly all actives have a fitted effect of over 50% in size; further: potency means the concentration at half of the fitted maximal effect
In short: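 First, 2,000 ERR cells per well were plated and held 6 h at 37 C/5% CO2. Next, compounds in DMSO were pinned in and left 18 h at 37 C. Finally, ONE-Glo was added and luminescence read after 30 min at room temperature.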

[6] = qHTS assay to identify small molecule agonists of the estrogen related receptor (ERR) signaling pathway from Tox21 library (AID 1224849; calls by dose curve; further: nearly all actives have a fitted effect of over 15% in size); details: ERR reporter cell line, ONE-Glo luciferase, 18 h; at 92.4 µM (top of the series) unless noted
In short: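 Quantitative HTS in agonist format: NTP ERR cell line, compounds transferred in DMSO after 6 h plating, 18 h incubation at 37 C, ONE-Glo luminescence endpoint.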

[7] = qHTS RealTime-Glo MT Cell Viability Assay in HepG2 cells - 24 hour (AID 1224867); details: RealTime-Glo luminescence; series mostly up to 76.8 µM; further: nearly all actives have a fitted effect of over 50% in size
In short: (§1)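 Viability was tracked continuously by NanoLuc luminescence from prosubstrate reduced by living HepG2 cells, at successive time points over 40 h of compound exposure. Cells with reagent were preincubated 5 h at 37 °C before compound addition.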

[8] = qHTS RealTime-Glo MT Cell Viability Assay in HEK293 cells - 32 hour (AID 1224868); details: RealTime-Glo luminescence; series mostly up to 76.8 µM; further: top concentration of the series differs between compounds; nearly all actives have a fitted effect of over 50% in size
In short: (§2)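 Viability tracked continuously by luminescence as live cells reduce a prosubstrate for NanoLuc; HEK293 cells preincubated 5 h, compound-treated at 37 C, and read at 0, 8, 16, 24, 32 and 40 h.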

[9] = qHTS RealTime-Glo MT Cell Viability Assay in HepG2 cells - 40 hour (AID 1224870); details: RealTime-Glo luminescence; series mostly up to 76.8 µM; further: nearly all actives have a fitted effect of over 50% in size
In short: (§3)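 HepG2 cells mixed with RealTime-Glo MT reagents (NanoLuc plus cell-permeant prosubstrate) were seeded at 600 cells/well, incubated 5 h at 37 C/5% CO2, then pinned with compounds in DMSO; nonlytic luminescence tracked viability during 40 h treatment.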

[10] = qHTS RealTime-Glo MT Cell Viability Assay in HEK293 cells - 16 hour (AID 1224872); details: RealTime-Glo luminescence; series mostly up to 76.8 µM
In short: as §2

[11] = qHTS RealTime-Glo MT Cell Viability Assay in HEK293 cells - 40 hour (AID 1224874); details: RealTime-Glo luminescence; max response: active compounds read low; further: nearly all actives have a fitted effect of over 50% in size
In short: (§4)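 600 HEK293 cells per well, dispensed already mixed with RealTime-Glo MT reagents. Compound dosing came 5 h later. The same wells were read for luminescence at 0, 8, 16, 24, 32 and 40 h of exposure at 37 C.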

[12] = A CellTox Green Cytotoxicity Assay to monitor cytotoxicity in HEK293 cells - 24 hour (AID 1224875); details: CellTox Green fluorescence; series mostly up to 76.8 µM; further: nearly all actives have a fitted effect of over 45% in size
In short: (§5)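 Dead-cell fluorescence measured kinetically: asymmetric cyanine dye, HEK293, 600 cells/well, 5 h settle, 23 nL cpd/DMSO, 37 C, reads 0–40 h every 8 h.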

[13] = A CellTox Green Cytotoxicity Assay to monitor cytotoxicity in HepG2 cells - 16 hour (AID 1224876); details: CellTox Green fluorescence; series mostly up to 76.8 µM; further: nearly all actives have a fitted effect of over 45% in size
In short: (§6)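 First, HepG2 cells (600/well) mixed with reagent were plated; second, after 5 h at 37 C they received compounds via pintool; third, fluorescence was measured at 0 h through 40 h at 8 h intervals.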

[14] = qHTS RealTime-Glo MT Cell Viability Assay in HepG2 cells - 32 hour (AID 1224877); details: RealTime-Glo luminescence; series mostly up to 76.8 µM; further: nearly all actives have a fitted effect of over 55% in size
In short: as §1

[15] = A CellTox Green Cytotoxicity Assay to monitor cytotoxicity in HepG2 cells - 24 hour (AID 1224878); details: CellTox Green fluorescence; series mostly up to 76.8 µM; further: nearly all actives have a fitted effect of over 45% in size
In short: as §6

[16] = qHTS RealTime-Glo MT Cell Viability Assay in HEK293 cells - 0 hour (AID 1224880); details: RealTime-Glo luminescence; series mostly up to 76.8 µM; further: top concentration of the series differs between compounds; nearly all actives have a fitted effect of over 45% in size
In short: as §4

[17] = A CellTox Green Cytotoxicity Assay to monitor cytotoxicity in HEK293 cells - 0 hour (AID 1224869); details: CellTox Green fluorescence; series mostly up to 76.8 µM; further: nearly all actives have a fitted effect of over 50% in size
In short: as §5

[18] = A CellTox Green Cytotoxicity Assay to monitor cytotoxicity in HEK293 cells - 40 hour (AID 1224871); details: CellTox Green fluorescence; series mostly up to 76.8 µM; further: nearly all actives have a fitted effect of over 45% in size
In short: as §5

[19] = qHTS RealTime-Glo MT Cell Viability Assay in HepG2 cells - 8 hour (AID 1224873); details: RealTime-Glo luminescence; series mostly up to 76.8 µM; further: nearly all actives have a fitted effect of over 55% in size
In short: as §3

[20] = A CellTox Green Cytotoxicity Assay to monitor cytotoxicity in HepG2 cells - 40 hour (AID 1224879); details: CellTox Green fluorescence; series mostly up to 76.8 µM; further: nearly all actives have a fitted effect of over 40% in size
In short: as §6
On the % scale 0 is the no-effect control and ±100 the full control effect.

CC/C=C\CCOC(=O)CCCCC
inactive: Potency [1] | Potency [2] | outcome [3] | Potency [4] | Potency [5] | activity change, positive = activation [6] 5.28% | Potency [7] | Potency [8] | Potency [9] | Potency [10] | max response [11] -9.86% | Potency [12] | Potency [13] | Potency [14] | Potency [15] | outcome [16]

COC(=O)/C=C(/C)N
inactive: Potency [1] | Potency [2] | outcome [3] | Potency [4] | Potency [5] | activity change, positive = activation [6] 7.53% [at 42.5 µM] | Potency [7] | Potency [8] | Potency [17] | Potency [9] | Potency [18] | Potency [10] | outcome [19] | max response [11] 5.09% | Potency [12] | Potency [13] | Potency [15] | Potency [20] | outcome [16]

CCOc1ccccc1N
inactive: Potency [1] | Potency [2] | outcome [3] | activity change, positive = activation [6] -59% | Potency [7] | Potency [17] | Potency [9] | Potency [10] | outcome [19] | Potency [12] | Potency [14] | Potency [15] | Potency [20] | outcome [16]
active: Potency [4] 44.7 µM | Potency [5] 12.1 µM

O=C(O)c1ccccc1Nc1cc(Cl)ccc1C(=O)O
inactive: activity change, negative = cytotoxicity [1] 5.17% [at 15.8 µM] | activation (H2AX phosphorylation) [2] 5.25% [at 31.6 µM] | activation [3] -1.19% [at 15.8 µM] | activity change, negative = cytotoxicity [4] 9.56% [at 31.6 µM] | activity, negative = inhibition [5] -10.4% [at 19 µM] | activity change, positive = activation [6] -5.59% [at 19 µM] | activity change, negative = cytotoxicity [7] -0.715% [at 15.8 µM] | activity change, negative = cytotoxic [8] 3.41% [at 15.8 µM] | cytotoxicity [17] 1.27% [at 15.8 µM] | activity change, negative = cytotoxic [9] -5.11% [at 15.8 µM] | cytotoxicity increase [18] -12.4% [at 15.8 µM] | activity change, negative = cytotoxicity [10] 1.77% [at 15.8 µM] | viability change, negative = cytotoxic [19] 0.891% [at 15.8 µM] | max response [11] 2.59% | activity change [12] -4.95% [at 15.8 µM, active compounds read high] | cytotoxicity increase [13] 1.42% [at 15.8 µM] | activity change, negative = cytotoxic [14] -8.29% [at 15.8 µM] | cytotoxicity [15] 9.31% [at 15.8 µM] | cytotoxicity increase [20] 28.2% [at 15.8 µM] | activity change, negative = cytotoxicity [16] -6.06% [at 15.8 µM]

CO[Si](C)(C)OC
inactive: Potency [1] | Potency [2] | outcome [3] | Potency [4] | Potency [5] | activity change, positive = activation [6] 4.8% | Potency [7] | Potency [8] | Potency [17] | Potency [9] | Potency [18] | Potency [10] | outcome [19] | max response [11] -0.595% | Potency [12] | Potency [13] | Potency [15] | Potency [20] | outcome [16]

CCc1nnc(NS(=O)(=O)c2ccc(N)cc2)s1
inactive: Potency [1] | Potency [2] | outcome [3] | Potency [4] | Potency [5] | activity change, positive = activation [6] 2.74% [at 42.5 µM] | Potency [7] | Potency [8] | Potency [17] | Potency [9] | Potency [18] | Potency [10] | outcome [19] | max response [11] 6.63% | Potency [12] | Potency [13] | Potency [14] | Potency [15] | Potency [20] | outcome [16]

C=O
inactive: Potency [1] | Potency [2] | outcome [3] | Potency [4] | Potency [5] | activity change, positive = activation [6] 0.267% | Potency [7] | Potency [8] | Potency [17] | Potency [9] | Potency [18] | Potency [10] | outcome [19] | max response [11] -2.52% | Potency [12] | Potency [13] | Potency [15] | Potency [20] | outcome [16]

O=C1C=CC(=O)O1
inactive: Potency [1] | Potency [2] | outcome [3] | Potency [4] | Potency [5] | activity change, positive = activation [6] 7.02% | Potency [7] | Potency [8] | Potency [17] | Potency [9] | Potency [18] | Potency [10] | outcome [19] | Potency [12] | Potency [14] | Potency [15] | Potency [20] | outcome [16]

O=C(O[C@@H](C(=O)O)[C@@H](OC(=O)c1ccccc1)C(=O)O)c1ccccc1
inactive: Potency [1] | Potency [2] | outcome [3] | Potency [4] | Potency [5] | activity change, positive = activation [6] -13.3% | Potency [7] | Potency [8] | Potency [17] | Potency [9] | Potency [18] | Potency [10] | outcome [19] | Potency [12] | Potency [13] | Potency [15] | Potency [20] | outcome [16]

O=C1CCCc2ccccc21
inactive: Potency [1] | Potency [2] | outcome [3] | Potency [4] | Potency [5] | activity change, positive = activation [6] 6.42% | Potency [7] | Potency [8] | Potency [17] | Potency [9] | Potency [18] | Potency [10] | outcome [19] | Potency [12] | Potency [13] | Potency [14] | Potency [15] | outcome [16]

OC[C@H]1O[C@@H](O[C@H]2[C@H](O)[C@@H](O)[C@H](O)O[C@@H]2CO)[C@H](O)[C@@H](O)[C@H]1O
inactive: Potency [1] | Potency [2] | outcome [3] | Potency [4] | Potency [5] | activity change, positive = activation [6] 4.49% | Potency [7] | Potency [8] | Potency [17] | Potency [9] | Potency [18] | Potency [10] | outcome [19] | max response [11] 0.3% | Potency [12] | Potency [13] | Potency [14] | Potency [15] | outcome [16]

CCCCCCCCCC/C=C/C#N
inactive: Potency [1] | Potency [2] | outcome [3] | Potency [4] | Potency [5] | activity change, positive = activation [6] -1.03% | Potency [7] | Potency [8] | Potency [17] | Potency [9] | Potency [18] | Potency [10] | outcome [19] | max response [11] 4.49% | Potency [12] | Potency [13] | Potency [14] | Potency [15] | Potency [20]
